Among all 340,000 compounds or so, about 4,500 (1.3%) were called active. Where a call stands in place of a potency, no number is given. Roughly 5% stayed inconclusive and do not appear here. Calls follow the shape of the dose curve; as a rule, active = well fitted inhibition curve with a large enough effect; inconclusive = small, poorly fitted or top-dose-only effect, or another doubt; inactive = no such curve, though single readings can be large or run the other way. This excerpt belongs to a sample that is enriched for actives.
Potency is read from the fitted curve at half-maximal effect.

For the assay, the target named is DNA polymerase beta (Homo sapiens) (UniProt P06746). The assay can be described thus: qHTS Assay for Inhibitors of DNA Polymerase Beta. The settings on record: Pol beta primer extension/strand displacement, fluorescence kinetic; series mostly up to 114 µM. Put shortly:
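Preincubation: enzyme (10 nM) with compound, 15 min, RT. Reaction: substrate added to 50 nM final. Reads: 0 and 10 min. Analysis: normalized, Hill fit.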
For orientation: Quantitative high-throughput screening tests each substance at several concentrations.
As for `Cc1c(C)c2ccc(OCC(=O)N3CCC(C(=O)O)CC3)c(C)c2oc1=O`, the Potency entry is “inactive”.

Consider `CCOc1ccccc1CNC(=O)Nc1cn(CC(C)C)c(=O)c2ccccc12`, for which the Potency result is “inactive”. Regarding `O=C(Nc1nnc(Cc2ccc(Cl)cc2)s1)c1ccncc1`, the Potency entry was “inactive”. Take `COCCCNC(=O)c1ccc(NC(=O)c2nsc3ccccc23)cc1`: the Potency result is “inactive”. For the compound `O=C(CSc1nccn1-c1ccc(F)cc1)Nc1cccc2ccccc12`, the Potency result is “inactive”. For `O=C(CC1CCCCC1)NCc1ccco1`, the Potency entry was “inactive”. In the case of `CC(C)c1cc(C(=O)N/N=C/C(Br)=C/c2ccccc2)n[nH]1`, the Potency entry was “inactive”. As for `Oc1c(C(c2ccccc2Cl)N2CCOCC2)sc2nc(-c3ccco3)nn12` (stereo not drawn), the entry is “inactive”. `Cc1nnc(SCC2=C(C(=O)O)N3C(=O)C(NC(=O)Cn4nc(C)c(Cl)c4C)C3SC2)s1` (stereo not drawn): the Potency is 39.8 µM (active). `Cc1ccc(NC(=O)CCCn2c(=O)c3cccn3c3ccccc32)cc1Cl`: the Potency entry is “inactive”. `CCOC(=O)c1c(NC(=O)Cc2coc3ccc(CC)cc23)sc2c1CCC2`: the Potency entry is “inactive”. As for `Cc1ccc(CN2CCC(CNC(=O)c3cnn(-c4ccccc4Cl)c3C3CCN(C(=O)OC(C)(C)C)CC3)CC2)cc1`, the entry is “inactive”; as for `CC(C)C(c1nnnn1C1CCCCC1)N1CCN(C(=O)c2ccco2)CC1` (stereo not drawn), “inactive”. Consider `COc1ccc(-c2cc(C(=O)NCc3cc(OC)c(OC)c(OC)c3)[nH]n2)cc1`, for which the Potency result is “inactive”. As for `Cc1cc(=O)oc2cc(OCC(=O)Nc3nnc(C4CC4)s3)ccc12`, the entry is “inactive”. On to `COc1ccc(OC(C)C(=O)NCCc2nc3ccccc3[nH]2)cc1` (stereo not drawn), for which the Potency entry is “inactive”. Consider `CCc1ccc(NC(=O)Cn2nnc(C(=O)NCc3ccc4c(c3)OCO4)c2N)cc1`, for which the Potency result is “inactive”. Regarding `Cc1c(CCC(=O)O)c(=O)oc2c(C)c(OCc3ccccc3Cl)ccc12`, the Potency is 12.6 µM (active). As for `CCC(C)Nc1oc(-c2ccc(COc3ccc(Cl)cc3)o2)nc1C#N` (stereo not drawn), the Potency result was “inactive”. In the case of `COc1ccccc1C(=O)OCc1cc(=O)n2nc(-c3cccs3)sc2n1`, the Potency is 17.8 µM (active).

Consider `COc1ccc2[nH]c(C(=O)Nc3ccccc3Cl)cc2c1`, for which the Potency result was “inactive”. Consider `CNc1ccc(-c2nc(-c3ccco3)no2)cc1[N+](=O)[O-]`, for which the Potency result is “inactive”. With `Cc1ccc(N2NC(=O)/C(=C/C=C/c3ccco3)C2=O)cc1C` the figure was 35.5 µM (active); with `CC(=O)Nc1ccc(NC(=O)CCCc2nc(-c3ccc(C(C)(C)C)cc3)no2)cc1`, “inactive”. With `Cc1ccc(-c2nnc(SCC(=O)NCc3ccccc3)nc2-c2ccc(C)cc2)cc1`, the Potency entry is “inactive”. With `O=C(NCCc1csc(-c2ccc(C(F)(F)F)cc2)n1)C(=O)Nc1ccc(F)c(Cl)c1` the entry was “inactive”.

The values above are taken from PubChem BioAssay AID485314 (National Center for Advancing Translational Sciences (NCATS), 2010).
